From PubChem BioAssay
hNpr1 antagonist: Natriuretic polypeptide receptor (hNpr1) antagonism - Primary qHTS; Atrial natriuretic peptide receptor 1 (Homo sapiens), P16066; 76,000 tested, 1.6% active; AID 1347048, 2019; Potency, µM (top dose mostly 46.3 µM), inactives show at the top dose activity change, negative = inhibition, actives largely listed as inhibitors; HEK293 hNpr1 GloSensor cGMP, ANP-stimulated luminescence; calls by dose curve; further: nearly all actives have a fitted effect of over 60% in size
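HEK293 cells stably expressing human Npr1 and cGMP GloSensor pGS-40F, loaded 2 h with 2% GloSensor reagent, given compound 30 min at room temperature. Luminescence read before and 20 min after 0.1 nM hNppA.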
Luciferase inh: Firefly luciferase inhibition profiling of diverse chemical library using quantitative high-throughput screening; AID 1347043, 2019; Potency, µM (doses to about 115 µM), actives largely listed as inhibitors; Luciferin 4-monooxygenase (Photinus pyralis), P08659; purified P. pyralis luciferase, luminescence, biochemical; 76,000 tested, 2.5% active; further: nearly all actives have a fitted effect of over 65% in size
Target sequence (P08659 whole entry, looked up): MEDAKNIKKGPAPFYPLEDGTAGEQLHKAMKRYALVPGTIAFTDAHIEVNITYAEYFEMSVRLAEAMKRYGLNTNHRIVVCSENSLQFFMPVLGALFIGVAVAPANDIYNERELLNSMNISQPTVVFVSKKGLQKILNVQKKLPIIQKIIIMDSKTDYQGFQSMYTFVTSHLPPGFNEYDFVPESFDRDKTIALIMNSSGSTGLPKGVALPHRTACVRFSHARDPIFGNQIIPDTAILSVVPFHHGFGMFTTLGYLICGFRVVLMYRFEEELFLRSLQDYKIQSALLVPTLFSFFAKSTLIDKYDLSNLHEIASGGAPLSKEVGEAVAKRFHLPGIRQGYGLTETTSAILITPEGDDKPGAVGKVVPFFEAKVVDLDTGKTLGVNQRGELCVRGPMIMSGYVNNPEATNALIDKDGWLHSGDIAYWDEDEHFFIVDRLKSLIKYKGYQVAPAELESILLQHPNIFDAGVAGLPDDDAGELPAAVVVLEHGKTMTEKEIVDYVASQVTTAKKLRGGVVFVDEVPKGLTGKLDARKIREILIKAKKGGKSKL
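Luminescence read by CCD imager after adding enzyme (10nM final) to wells holding compound, titrated in qHTS. Substrates 10uM each D-luciferin and ATP; buffer 50mM Tris acetate pH 7.5, 10mM Mg acetate, Tween-20, BSA.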
HEK cytotox: Cytotoxic Profiling in HEK 293 Cell Line of Diverse Libraries Using Quantitative High-Throughput Screening. 94,000 tested, 6.6% active. HEK 293 viability, ATP luminescence (CellTiter-Glo), 48-72 h. Potency, µM (series often up to 115 µM), for the others: at the highest dose activity change, negative = cytotoxicity, hits mostly inhibitors; further: nearly all actives have a fitted effect of over 60% in size
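Read-out: CellTiter-Glo ATP luminescence. Cells: HEK 293, 250 cells/well. Exposure: 48 or 72 hr, 37 degree Celsius.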
SNCA expr inh: Primary qHTS assay for inhibitors of alpha-synuclein gene (SNCA) expression. 140,000 tested, 0.17% active. Potency, µM (doses to about 57.2 µM), without a hit: at the highest dose activity change, negative = inhibition, actives largely listed as inhibitors. HEK-293 SNCA-luciferase knock-in, luminescence, 24 h;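 further: plate controls were DMSO cells for no effect and cell-free wells for full effect; nearly all actives have a fitted effect of over 45% in size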
HEK293 viab: GF-AFC viability counterscreen for inhibitors of alpha-synuclein gene (SNCA) expression; HEK-293-SNCA-luc viability, GF-AFC fluorescence, 24 h; Potency, µM (highest dose often 57.1 µM), inactives show at the highest dose activity change, negative = cytotoxicity, hits mostly cytotoxic; 150,000 tested, 0.12% active; AID 1671193, 2021;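 further: 0% = DMSO-treated cells and -100% = medium-only wells without cells; nearly all actives have a fitted effect of over 30% in size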
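Cytotoxicity counterscreen: after 24 h compound treatment of genome-edited SNCA-luciferase HEK-293 cells, live-cell protease substrate GF-AFC read by fluorescence after 30 min; activity scaled between DMSO (0%) and medium-only (-100%), curves Hill-fitted.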
NIH3T3 tox: Cytotoxic Profiling in NIH 3T3 Cell Line of Diverse Libraries Using Quantitative High-Throughput Screening. NIH 3T3 viability, CellTiter-Glo ATP luminescence, 48-72 h. Potency, µM (top dose mostly 96.7 µM), inactives show at the top dose activity change, negative = cytotoxicity, actives largely listed as inhibitors. 94,000 tested, 4.3% active. AID 1345082, 2018; further: nearly all actives have a fitted effect of over 55% in size
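Cells were seeded at 400 per well, treated with pin-transferred compound, and kept 48 or 72 hr at 37 °C before CellTiter-Glo addition and luminescence imaging of cellular ATP.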
The depositor's hits bear a star; [ ] = dose if it differs, or a comment. This is a sample that favours compounds with a hit; in the whole collection about 7.4% have one here. Unless noted, the call rests on the fitted dose curve; in most records, active means well fitted curve in the direction sought with a large enough effect; inconclusive means small, poorly fitted or top-dose-only effect, or another doubt; inactive means no such curve, though single readings can be large; an effect the other way counts as inactive or inconclusive. Unless noted, on the % scale 0 is the no-effect control and ±100 the full control effect; potency means the concentration at half of the fitted maximal effect.

Screening Cc1ccc(Nc2ccnc(N3CCC(NC(=O)NC4CCCC4)CC3)n2)cc1 returned HEK cytotox -27%, SNCA expr inh 13%, HEK293 viab 3%[12.5 µM] and NIH3T3 tox -10%.
Screening Cc1ccc(CC(=O)N2CCc3cn(C)c4cccc(c34)C2)cc1 returned hNpr1 antagonist 3%, Luciferase inh inactive, HEK cytotox 79µM*, SNCA expr inh -11%, HEK293 viab 3% and NIH3T3 tox inconclusive.
Screening COc1ccc(C(=O)N(C)C2CCc3nnc(C)n3CC2)cc1F (stereo not given) returned hNpr1 antagonist 2%, Luciferase inh inactive, HEK cytotox -6%, SNCA expr inh -1%, HEK293 viab -2% and NIH3T3 tox 0%.
`O=C(NC1CCCN(c2cc(-c3ccc(F)cc3)[nH]n2)C1)c1ccc(F)cc1F` (stereo not given) gave hNpr1 antagonist 2%, Luciferase inh inactive, HEK cytotox inconclusive, SNCA expr inh 52%, HEK293 viab -4% and NIH3T3 tox inconclusive.
O=C(NCc1ccc(C(F)(F)F)cc1)C1CCCN(Cc2cccc(-c3cccs3)c2)C1 (stereo not given) was read as HEK cytotox inconclusive, SNCA expr inh inconclusive, HEK293 viab inconclusive and NIH3T3 tox 11µM*.
c1cc(-c2cc(-c3cn[nH]c3)c3cncn3c2)cc(N2CCOCC2)c1 was read as hNpr1 antagonist -23%[70.6 µM], Luciferase inh inactive, HEK cytotox inconclusive, SNCA expr inh -30%[87.6 µM], HEK293 viab -9%[87.6 µM] and NIH3T3 tox 25µM*.
Cc1nn2c(c1-c1cccnc1N1CCOCC1)N(C(=O)COc1ccccc1)CCC2 was read as hNpr1 antagonist 2%[70.6 µM], Luciferase inh inactive, HEK cytotox 1%[172 µM], SNCA expr inh 12%[87.6 µM], HEK293 viab 2%[87.6 µM] and NIH3T3 tox 100µM*.
O=C(C1CCCN1C(=O)Nc1ccccc1)N1CCCC(c2nc3ncccc3[nH]2)C1 (stereo not given) was read as HEK cytotox inactive, SNCA expr inh -15%, HEK293 viab -5% and NIH3T3 tox -1%.
`COc1ccccc1CN1C[C@@H]2C(=O)N(Cc3ccc4c(c3)OCO4)C(=O)[C@@H]2C1` gave hNpr1 antagonist -1%, Luciferase inh inactive, HEK cytotox -4%, SNCA expr inh -8%, HEK293 viab -3% and NIH3T3 tox -17%.
For COc1ccc(NC(=O)c2c(-c3cnn(C)c3NCc3ccc(C#N)cc3)noc2C)cc1 the results were hNpr1 antagonist 0%, Luciferase inh inactive, HEK cytotox inconclusive, SNCA expr inh -18%, HEK293 viab -10% and NIH3T3 tox inconclusive.
Screening CN1C(=O)CCC2(CNC(=O)c3ccncc3)CCCC=C12 (stereo not given) returned hNpr1 antagonist 7%, Luciferase inh inactive, HEK cytotox 0%, SNCA expr inh -24%, HEK293 viab 0% and NIH3T3 tox 0%.
`Cc1cccc(OCC(=O)N2CCC(n3cc(-c4nc(C5CC5)no4)nn3)C2)c1` (stereo not given) gave hNpr1 antagonist 1%, Luciferase inh inactive, HEK cytotox -26%, SNCA expr inh 30%, HEK293 viab -8% and NIH3T3 tox -30%.
Cc1ccc(-c2cc3c(=O)n(CCNC(=O)c4cc(Cl)ccc4F)ccn3n2)c(C)c1 was read as hNpr1 antagonist -25%, Luciferase inh inconclusive, HEK cytotox inconclusive, SNCA expr inh 32%, HEK293 viab 2% and NIH3T3 tox -2%.
`Cc1cccc(OCC(=O)N2CCC(c3n[nH]c(=O)n3-c3ccccc3)CC2)c1` gave hNpr1 antagonist -13%, Luciferase inh inactive, HEK cytotox 12%, SNCA expr inh 15%, HEK293 viab -4% and NIH3T3 tox 7.1µM*.
`COc1ccc([C@H]2C[C@@H](O)[C@@H](O)[C@@H]2NS(=O)(=O)c2ccc(Cl)cc2)cc1` gave hNpr1 antagonist -15%[70.6 µM], Luciferase inh inactive, HEK cytotox -29%[172 µM], SNCA expr inh 7%[87.6 µM], HEK293 viab 3%[87.6 µM] and NIH3T3 tox -29%[138 µM].
For Cc1noc(C)c1[S+](=O)([O-])N1CCCN(c2ccc3nnc(C)n3n2)CC1 the results were HEK cytotox -2% and NIH3T3 tox -15%.
`CSc1ccc(-c2nc(CN3CCN(C(C)=O)CC3)c(C)o2)cc1` gave hNpr1 antagonist -8%, Luciferase inh inconclusive, HEK cytotox inconclusive, SNCA expr inh 32%, HEK293 viab -11% and NIH3T3 tox -16%.
Cn1ccc2c(C(=O)NCc3cccnc3)nc(-c3ccc(CO)cc3)cc21 was read as hNpr1 antagonist 0%[70.6 µM], Luciferase inh inactive, HEK cytotox -2%[172 µM], SNCA expr inh 33%[87.6 µM], HEK293 viab 3%[87.6 µM] and NIH3T3 tox 45µM*.
`Cc1cc(Cl)ccc1OCC(=O)N1CCC(c2n[nH]c(=O)n2-c2ccccc2)CC1` gave hNpr1 antagonist 8%, Luciferase inh inactive, HEK cytotox inconclusive, SNCA expr inh 3%, HEK293 viab 2% and NIH3T3 tox 40µM*.
Screening Cc1ccc(OCc2nc(C3CCCN3C(=O)Nc3ccc(C)c(F)c3)no2)cc1 (stereo not given) returned hNpr1 antagonist -23%, Luciferase inh inactive, HEK cytotox 89µM*, SNCA expr inh 18%, HEK293 viab 0% and NIH3T3 tox inconclusive.
For COc1cccc(-c2ccc(NC(=O)C3CCCN(Cc4cc(C(C)C)n[nH]4)C3)cc2)c1 (stereo not given) the results were hNpr1 antagonist inconclusive, Luciferase inh inactive, HEK cytotox 22µM*, SNCA expr inh -16%, HEK293 viab -20% and NIH3T3 tox 40µM*.
For O=c1cc(-c2cccnc2)oc2c(-c3ccccc3F)nccc12 the results were hNpr1 antagonist 1%[70.6 µM], Luciferase inh inactive, HEK cytotox inconclusive, SNCA expr inh inconclusive, HEK293 viab -17%[87.6 µM] and NIH3T3 tox 20µM*.
`Oc1ccccc1CN1CCOC[C@H]1c1ncc(-c2ccccc2)[nH]1` gave hNpr1 antagonist -16%[70.6 µM], Luciferase inh inactive, HEK cytotox inconclusive, SNCA expr inh -18%[87.6 µM], HEK293 viab 4%[87.6 µM] and NIH3T3 tox 100µM*.
`CCN1CCN(CC(=O)NCc2ccc3[nH]c(-c4ccc(F)cc4)c(C)c3c2)CC1` gave hNpr1 antagonist 0%, Luciferase inh inconclusive, HEK cytotox 18µM*, SNCA expr inh 34%, HEK293 viab 4% and NIH3T3 tox 22µM*.
Screening O=C(c1ccccc1Cl)N1CCC2(CC1)C(=O)NCN2Cc1ccc(Cl)cc1 returned hNpr1 antagonist 3%, Luciferase inh inactive, HEK cytotox 3%, SNCA expr inh -18%, HEK293 viab 10% and NIH3T3 tox inactive.
